Activity calls are given as the source filed them. Cut-off read from the data, not from the text of the source: active = fold change mostly below about -2 (no sharp cut-off); inactive = mostly above about -1.8.
test: TERT promoter activity modulators, primary screen, cell-based, luciferase reporter, human (AID 1259240); settings: A2780 TERT promoter luciferase reporter, 16 h; at 20 µM, fold versus average of vehicle-only wells

Row | SMILES | fold change | outcome
1 | Cc1cc(C)cc(-c2nc(-c3cccnc3)no2)c1 | -2.32 (active) | 
2 | O=C(O)c1cc(S(=O)(=O)O)cc(Nc2c3ccccc3nc3ccccc23)c1O | -1.04 (inactive) | 
3 | Cc1ccc(Cn2ccc(NC(=O)c3noc(C(C)C)c3[N+](=O)[O-])n2)cc1 | -2.42 (active) | 
4 | Cc1ccc(-c2cc(C(F)F)n3ncc(C(=O)Nc4cccnc4Cl)c3n2)cc1 | -1.66 (inactive) | 
5 | CC(C)OCCCNc1nc(-c2ccccc2)nc2ccccc12 | -1.24 (inactive) | 
6 | O=C1c2ccccc2C(=O)N1CCC1=NCCc2ccccc21 | -1.59 (inactive) | 
7 | CCOC(=O)N1CCC(Nc2c(N(CC)CC)c(=O)c2=O)CC1 | 1.22 (inactive) | 
8 | Cc1ccc2nc(NCc3ccc4c(c3)OCO4)c3nncn3c2c1 | 1.52 (inactive) | 
9 | CC1CCCN(C(=O)c2ccc3c(=O)n4c(nc3c2)CCCCC4)C1 (stereo not given) | 1.14 (inactive) | 
10 | Cc1nc2c3ccccc3nc(NNC(=O)CCC(=O)N3CCCC(C)C3)n2n1 (stereo not given) | -1.02 (inactive) | 
11 | O=C(CN1C(=O)COc2ccc(S(=O)(=O)N3CCOCC3)cc21)NCc1ccc2c(c1)OCO2 | 1.18 (inactive) | 
12 | COc1ccc(-c2c(C)oc3c(CN4CCN(C)CC4)c(O)ccc3c2=O)cc1 | 1.02 (inactive) | 
13 | Nc1cc(-c2ccccc2)nn1S(=O)(=O)c1ccc(Br)cc1 | 1.63 (inactive) | 
14 | CCC(Sc1nnc(-c2c[nH]c3ccccc23)n1CCOC)C(=O)OC (stereo not given) |  | inactive
15 | COc1cccc(-c2nc(S(=O)(=O)c3ccc(C)cc3)c(N(C)C)o2)c1 | -1.82 (inactive) | 
16 | NC(=O)C1CCN(C(=O)CCCc2nnc3n4nc(-c5ccccc5)nc4c4ccccc4n23)CC1 | -1 (inactive) | 
17 | Cc1ccc(-c2nc3cnccn3c2Nc2ccccc2C)o1 | -1.64 (inactive) | 
18 | CCc1nc2c(cnn2-c2ccc(F)cc2)c(=O)n1-c1ccc(OC)c(Cl)c1 | 1.04 (inactive) | 
19 | COc1cc2c(cc1OC)C(c1ccc(C)c(Br)c1)CC(=O)N2 (stereo not given) | -1.04 (inactive) | 
20 | Cc1noc(C(=O)Nc2cccnc2Cl)c1Cl | 1.48 (inactive) | 

Row | SMILES | fold change | outcome
21 | CC1=C(C(N)=O)C(c2ccc(Br)cc2)n2nc(CCCO)nc2N1 (stereo not given) |  | inactive
22 | CN(C)c1ccc(/C=C2/SC(=S)NC2=O)cc1 | -4.47 (active) | 
23 | O=C(NCCCN1CCCC1)C(=O)Nc1ccc2nc3n(c(=O)c2c1)CCCCC3 | 1.01 (inactive) | 
24 | O=C(CC1(O)C(=O)Nc2ccccc21)c1cc2ccccc2o1 (stereo not given) | 1.08 (inactive) | 
25 | CC1CCN(S(=O)(=O)c2ccc3c(c2)N(CC(=O)NCCN2CCCC2)C(=O)CO3)CC1 | -1.01 (inactive) | 
26 | CCCNc1c(NC2CCN(C(=O)OCC)CC2)c(=O)c1=O | -1.23 (inactive) | 
27 | CN(C)S(=O)(=O)c1cccc(-c2cn3cccnc3n2)c1 | -2.07 (active) | 
28 | O=C(NC1CCCCC1)c1cccc(NC2=NC3CS(=O)(=O)CC3S2)c1 (stereo not given) | -1.15 (inactive) | 
29 | O=C1c2cccnc2C(=O)N1CNc1ccccn1 | -1.26 (inactive) | 
30 | CCOC(=O)C1=C(CS(=O)(=O)c2ccccc2)NC(=O)NC1c1cc(OC)c(OC)cc1OC (stereo not given) | 1.83 (inactive) | 
31 | CN(C)CCNC(=O)C(=O)Nc1ccc2nc3n(c(=O)c2c1)CCCCC3 | 1.06 (inactive) | 
32 | Cc1[nH]n(-c2nc3ccccc3[nH]2)c(=O)c1C=Nc1ccc(F)cc1 |  | inactive
33 | CN(C(=O)c1ccc2c(=O)n3c(nc2c1)CCCCC3)c1ccc(F)cc1 | -1.12 (inactive) | 
34 | c1ccc(CNc2nc3ccccc3n3cnnc23)nc1 | 1.11 (inactive) | 
35 | COc1ccccc1-c1nc2s/c(=C3\C(=O)N(CC(=O)O)c4ccccc43)c(=O)n2n1 | 1.16 (inactive) | 
36 | O=c1c2ccccc2nc(N2CCOCC2)n1Cc1ccccc1 | -1.33 (inactive) | 
37 | COc1cc(NC(=O)Nc2ccc3snnc3c2)cc(OC)c1OC | -1.49 (inactive) | 
38 | CCCCN1C(=O)/C(=c2\sc3nc(-c4cc(OC)c(OC)c(OC)c4)nn3c2=O)c2ccccc21 | -1.17 (inactive) | 
39 | C=CCn1c(SCC(=O)N2CCCCC2)nc2sc3c(c2c1=O)CCC3 | -1.53 (inactive) | 
40 | O=C(O)C1CCN(c2nc3ccccc3n2Cc2ccccc2F)CC1 | 1.02 (inactive) | 

Source: PubChem BioAssay AID1259240 (Keith Lab, Institute of Cancer Science, University of …, 2017)
